As usually defined, the inhibition is the drop in the measured response relative to a control, in per cent.

The structures appear in SMILES notation. Out of some 330,000 compounds screened, about 1,900 (0.58%) were called active. Inconclusive results (about 4%) are left out. These entries were drawn from the full list. Potency and affinity values are given separately. Unmarked numbers belong to inactive results. Cut-off read from the data, not from the text of the source: inconclusive = inhibition above about 70% without an active follow-up result; inactive = below that.

This experiment is described as follows: M. tuberculosis growth inhibition, HTS (AID 449762).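 Note: bacterial growth assessed after seven days of incubation.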 To be noted: M. tuberculosis H37Rv growth inhibition, 7H9 media; at 25 µM; active compounds read high.
For `N/C(=N\S(=O)(=O)c1cc(C(F)(F)F)cc(C(F)(F)F)c1)c1ccncc1`, the inhibition was 1.58%. Under `CCc1nnc(NC(=O)CSC(=S)N2CCOCC2)s1` stands -7.36%.

Turning to `CCOc1ccc(-n2ccc(=O)c(C(=O)O)n2)cc1`, the inhibition is -0.69%. Then `S=c1nc2ccccc2c2nc(-c3ccccc3Br)[nH]n12`, with 8.46%; and `Cc1ccccc1-c1nc2c3ccccc3nc(=S)n2[nH]1`, with 14.3%.

Turning to `CCOCCn1c(C)c(C(=O)OCC)c2cc(O)c3ccccc3c21`, the inhibition is 9.34%.

With `Cn1cnnc1SCc1cccc(Br)c1`, the inhibition is 1.07%.

Regarding `Cn1cnnc1SCc1ccccc1Br`, the inhibition is -3.04%.

Regarding `CCOc1ccc(S(=O)(=O)NN=C2CCN(C(C)=O)CC2)cc1`, the inhibition was 10.4%.

For `Cc1ccc(/C=C/C(=O)N2CCCC(C(N)=O)C2)o1` (stereo not given), the inhibition was 7.73%. Under `CCN1CCN(C(=O)/C=C/c2ccc(C)o2)CC1` stands -7.62%.

As to `COc1ccc(CCNC(=O)C2CCCN(c3ncnc4c3nc3n4CCCCC3)C2)c(OC)c1` (stereo not given), the inhibition was 3.42%.

With `CC(C)(C)C1CCC(=NNC(=O)C2COc3ccccc3O2)CC1` (stereo not given), the inhibition is 2.24%.

In the case of `Cc1[nH]nc2c1C(c1cccs1)C1=C(CC(C)(C)CC1=O)N2` (stereo not given), the inhibition was -4.07%. Then `CCn1ncc([N+](=O)[O-])c1C(=O)N1CCCC1`, with 3%. For `CCCn1cnc2cc(NCc3ccccc3O)ccc21`, the inhibition is 29.1%.

In the case of `COc1cccc(CNc2ccc3c(c2)ncn3C)c1OC`, the inhibition was 8%. Under `N/C(=N\OC(=O)c1ccc([N+](=O)[O-])cc1)c1cccnc1` stands 8.92%; under `CC(C)(C)C1=C(C#N)C(c2cc3c(cc2Br)OCO3)C(C#N)=C(N)O1` (stereo not given), -2.53%. Under `O=C(Nc1ccc(N2CCN(C(=O)c3cccs3)CC2)cc1)c1ccccc1Cl` stands 1.86%; under `Cc1cccc(NC(=O)c2ccc(C3SCC(=O)N3CCc3ccccc3)cc2)c1` (stereo not given), 0.15%.

For `CC(=O)Nc1ccc(NC(=O)c2ccc(C3SCC(=O)N3CCc3ccccc3)cc2)cc1` (stereo not given), the inhibition is 15.4%. Then `Oc1cc(NCc2ccc(F)cc2)cc2cccnc12`, with 8.32%; and `Oc1cc(Nc2ccncc2)cc2cccnc12`, with 13.8%. Under `CC(C)n1nnc(-c2ccc(OCc3ccccc3F)cc2)n1` stands 8.81%; under `COc1ccc(NC(=O)CNC(=O)Cn2cnc3sc4c(c3c2=O)CCCC4)cc1OC`, 9.66%. Under `COc1cccc(NC(=O)CNC(=O)Cn2cnc3sc(C)c(C)c3c2=O)c1` stands -5.96%.

With `O=C(O)CCc1ccc(-c2ccccc2)o1`, the inhibition was -1.56%.

Take `COc1ccccc1-c1ccc(SCC(=O)NC2CCCC2)nn1`: the inhibition is -0.31%. Under `O=C(C#Cc1cccc([N+](=O)[O-])c1)c1ccccc1` stands 6.12%. `Nc1ccccc1C#Cc1ccccc1`: the inhibition was -9.91%.

For `CC1CCCC(NC(=O)CN(C)CC(=O)Nc2ccc(F)cc2)C1C` (stereo not given), the inhibition was -12.8%.

Turning to `Nc1nnc(SCC(=O)OCC(=O)Nc2ccccc2)s1`, the inhibition was -4.86%. Then `O=C(CNS(=O)(=O)c1ccccc1)N1CCN(Cc2ccccc2)CC1`, with -2.28%; and `CCCCS(=O)(=O)/C=C\C1C2C=CC(C2)C1S(=O)(=O)CCCC` (stereo not given), with 0.63%. Under `CCCCS(=O)(=O)/C=C/[C@H]1[C@H](S(=O)(=O)CCCC)[C@H]2C=C[C@@H]1C2` stands 1.49%; under `Oc1ccc(-c2c(-c3ccsc3)sc3ccccc23)cc1`, 28.2%. Under `COCc1ccc(-c2c(-c3ccsc3)sc3ccccc23)cc1` stands 6.72%. On to `CCN1CCN(c2ccc(NC(=O)c3cccc(F)c3)cc2Cl)CC1`, for which the inhibition was 4.34%. Under `CC(C)(C)C(=O)N1CCN(c2nc3ccc(Cl)cc3s2)CC1` stands 13.8%; under `CN(Cc1cn(C)nc1-c1cccc(Cl)c1)Cc1nccn1C`, -10.3%; under `Cc1ccc(-n2cc(CN(C)CCc3cn[nH]c3)c(-c3cccc(C)c3)n2)cc1`, 19.1%.

Regarding `Cc1ccc(NC2=C/C(=N/S(=O)(=O)c3cccs3)c3ccccc3C2=O)cc1C`, the inhibition was 5.44%. Under `Cc1ccc(NC2=C/C(=N/S(=O)(=O)c3cccs3)c3ccccc3C2=O)cc1` stands 62.9%; under `COc1ccc(Cl)cc1NC(=O)Nc1ccc(Br)cn1`, 5.18%. Under `O=C(O)COc1ccc(-c2nccc(-c3ccccn3)n2)cc1` stands 0.08%; under `CC(Oc1ccc(-c2nccc(-c3ccccn3)n2)cc1)C(=O)NN` (stereo not given), -4.92%; under `O=C(CSc1nc2ccccc2s1)CSc1nc2ccccc2s1`, 12%. `CC(=O)CSc1nc2ccccc2s1`: the inhibition was -0.04%. Then `FC(F)(F)c1nc2ccccc2c2nc3ccccc3n12`, with 9.4%; and `c1ccc(-c2nc3ccccc3c3nc4ccccc4n23)cc1`, with -1.99%. Then `COc1ccc(Cc2nc3ccc(C(=O)NCCSC)cc3o2)cc1`, with 2.47%. `COC(=O)CCNC(=O)c1ccc2nc(Cc3ccc(OC)c(OC)c3)oc2c1`: the inhibition is -1.6%.

For `C/C(=N\NC(=O)C1CC1c1ccccc1)c1ccc(C)s1` (stereo not given), the inhibition was -2.49%. Then `CCOC(=O)Cc1nn(Cc2nc(-c3ccc(C)cc3)cs2)c(=O)c2ccccc12`, with -4.15%; and `Cn1nc(-c2ccc(OCC(N)=O)cc2)c2ccccc2c1=O`, with -19.8%; and `CNC(=O)COc1ccc(-c2nn(C)c(=O)c3ccccc23)cc1`, with -7.66%.

As for `CCOC(=O)N1CCN(S(=O)(=O)c2ccc(C(=O)Nc3nc4c(s3)CC(C)CC4)cc2)CC1` (stereo not given), the inhibition is 16.7%.

In the case of `C#CCn1cnc2c(oc3ccccc32)c1=O`, the inhibition is 2.24%.

For the compound `COc1ccc(Br)cc1-c1nc(CCl)cs1`, the inhibition was 60.4%. Then `Cc1cc(C)n2nc(CC#N)c(C#N)c2n1`, with 1.45%; and `N#C/C(=C\c1ccccn1)c1ccccn1`, with -3.85%; and `CCc1ccc(N2C(=O)CN(Cc3cccs3)C2=S)cc1`, with 38.7%. Then `COc1ccc(OCc2nc(N)nc(Nc3ccccc3OC)n2)cc1`, with 2.69%; and `COc1ccccc1Nc1nc(N)nc(CN2CCN(Cc3ccccc3)CC2)n1`, with 43.2%.

The values above are taken from PubChem BioAssay AID449762 (Southern Research Specialized Biocontainment Screening …, 2010).
